# Measurements as given in PubChem BioAssay AID2234 (The Scripps Research Institute Molecular Screening Center, 2010).
# Hit rate of the full screen: of about 320,000 compounds, about 480 (0.15%) were called active. Rule as the data show it: active = inhibition above about 33%; inactive = the rest. This excerpt belongs to a sample that is enriched for actives.
# Target: Lytic switch protein BZLF1 (Epstein-Barr virus (strain B95-8)) (UniProt P03206)
# Test: Zta-DNA interaction blockers, Epstein-Barr virus – biochemical, fluorescence polarization, single concentration, counter-screen for EBNA-1 inhibitor project, primary screen (AID 2234)
# Conditions: ZTA-DNA binding, at 11 µM, stronger effect = higher value
# Chain of Lytic switch protein BZLF1 (Epstein-Barr virus (strain B95-8)) (P03206 whole entry, looked up): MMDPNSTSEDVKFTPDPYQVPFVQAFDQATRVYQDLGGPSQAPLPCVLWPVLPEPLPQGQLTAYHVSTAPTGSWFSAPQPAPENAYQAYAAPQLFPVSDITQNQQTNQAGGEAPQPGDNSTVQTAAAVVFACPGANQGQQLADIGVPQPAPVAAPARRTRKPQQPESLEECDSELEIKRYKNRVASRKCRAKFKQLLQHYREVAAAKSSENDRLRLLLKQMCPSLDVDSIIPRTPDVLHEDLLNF
row,SMILES,inhibition
1,O=C(Nc1ccccc1)c1cc2ccccc2[nH]1,-12.6% (inactive)
2,COc1ccc(-c2nnc(SC(=O)N3c4ccccc4Sc4ccccc43)o2)cc1,6.65% (inactive)
3,COCCCNC(=S)N1CCN(c2nc(-c3cccc(OC)c3)cs2)CC1,0.15% (inactive)
4,CN1CCN(Cc2nc3cc(NC(=O)COc4ccc([N+](=O)[O-])cc4)ccc3n2C)CC1,-16.4% (inactive)
5,O=C(COC(=O)c1cc(=O)[nH]c2ccccc12)NCc1cccc(Cl)c1,-4.76% (inactive)
6,CN1CCN(CCCNC(=O)c2ccc(/C=C3\Oc4ccccc4N(Cc4ccc(Cl)cc4)C3=O)cc2)CC1,45.5% (active)
7,Cc1ccc(-c2nn(-c3ccc(F)cc3)cc2C(=O)NCC(c2cccs2)N2CCOCC2)cc1 (centres undefined),2.78% (inactive)
8,Cc1sc2nc(CSCC(=O)NC3CCCCC3)[nH]c(=O)c2c1C,-20.2% (inactive)
9,COc1cccc(NC(=O)CN2CCN(CC(=O)Nc3ccccc3Cl)CC2)c1,4.73% (inactive)
10,CCN1C(=O)C(=O)N(CC(=O)Nc2cc(C)ccc2C)C1=O,9.39% (inactive)
11,CCCCC1N2CC3([N+](=O)[O-])CN1CC([N+](=O)[O-])(C2)C3(C)C (centres undefined),7.41% (inactive)
12,Cc1ccc(Cc2cncc(O)c2)cc1S(=O)(=O)O,-9.54% (inactive)
13,CSc1ccccc1NC(=O)c1ccc2c(c1)CCN2S(C)(=O)=O,14.6% (inactive)
14,COc1ccc(N2CCN(CCNC(=O)CCN3C(=O)COc4ccccc43)CC2)cc1,3.46% (inactive)
15,O=C(NC1CC1)C1=C[C@H](c2coc3ccccc3c2=O)C[C@H](OCCCCO)O1,-2.42% (inactive)
16,CN(C(=O)CN1C(=O)CCSc2ccc(S(=O)(=O)N3CCCC3)cc21)c1ccccc1,4.65% (inactive)
17,CN(C)Cc1ccccc1C1(O)c2ccccc2CSc2ccccc21 (centres undefined),-3.19% (inactive)
18,O=C(NCC(=O)N1CCC2(CC1)NCCc1[nH]cnc12)c1ccc(Br)cc1,-4.85% (inactive)
19,Cc1ccc(C2=NN(C(=O)CSc3nc(N)cc(N)n3)C(c3ccco3)C2)cc1 (centres undefined),0.17% (inactive)
20,CC12c3ccccc3C(c3ccccc31)C1C(=O)N(Cc3cccnc3)C(=O)C12 (centres undefined),5.39% (inactive)
21,CS(=O)(=O)Nc1cccc(C2=NN(C(=O)c3cccc(F)c3)C(c3cccs3)C2)c1 (centres undefined),-3.98% (inactive)

row,SMILES,inhibition
1,CC(=O)NNC1=Nc2ccccc2N(C)C(C)C1 (centres undefined),-9.35% (inactive)
2,CC(C)Oc1ccc(CN2CCC(n3nccc3NC(=O)c3cccnc3)CC2)cc1,6.96% (inactive)
3,CC1CCC2(CC1)NC(=O)N(CC(=O)c1cccn1C)C2=O (centres undefined),-3.24% (inactive)
4,CCC(=O)Nc1ccc(C(=O)Nc2cc(C)on2)cc1,-11.8% (inactive)
5,N[C@@H](Cc1ccccc1)C(=O)N1CCOCC1,0.06% (inactive)
6,Cc1ccc2c(c1)N(CC(=O)N1CCOCC1)C(=O)CO2,-24.9% (inactive)
7,COC(=O)c1c(-c2ccsc2)oc2ccc(-c3cc(OC)c(OC)c(OC)c3)cc12,-1.27% (inactive)
8,O=C(Cn1cc(C(=O)C2CC2)c2ccccc21)Nc1ccccc1Cl,14.6% (inactive)
9,O=C(Nc1ccc2oc(-c3ccccc3F)nc2c1)c1ccco1,15.1% (inactive)
10,CCc1nc2ccccc2n(CCOCCOCCn2c(=O)c(CC)nc3ccccc32)c1=O,-7.86% (inactive)
11,Cc1cc(/C=C2\SC(=O)N(C)C2=O)c(C)n1-c1cccc(C(=O)O)c1,-5.96% (inactive)
12,CN(C)Cc1c(O)ccc2occ(C(O)c3ccccc3)c12 (centres undefined),-10.8% (inactive)
13,O=C(NC1CCCCC1)N1CCc2[nH]c3ccccc3c2C1,-20.7% (inactive)
14,CC1=CC2=NC(=O)CC(C)(C(=O)N(CC(=O)NC(C)(C)C)Cc3ccccc3)N2C=C1 (centres undefined),-6.91% (inactive)
15,O=C(c1cc(S(=O)(=O)N2CCOCC2)ccc1Cl)N1CCOCC1,17.7% (inactive)
16,CC(NC(=O)c1cccc2ccccc12)c1ccc2c(c1)CCCC2 (centres undefined),-9.25% (inactive)
17,CCC1=C(OC(=O)N(CC)CC)N2C(=O)OC(=NCC3CC3)[C@]2(C)[C@H]2C1=CC[C@H]1C(=O)N(CC(=O)OC)C(=O)[C@H]12,14% (inactive)
18,Cc1cc(OC(=O)c2ccccc2Cl)ccc1N1C(=O)CCC1=O,-5.62% (inactive)
19,CCOC(=O)CNc1nc(Cl)nc(Nc2ccccc2)n1,3.82% (inactive)
20,Cc1ccccc1CSc1nnc(-c2ccccn2)n1N,-11.1% (inactive)
21,CCCC(C)n1[nH]c(=O)c2c(C)cc(C)nc21 (centres undefined),11.1% (inactive)

row,SMILES,inhibition
1,COC(=O)c1cc(N2CCNCC2)nc2ccccc12,5.41% (inactive)
2,COc1ccccc1-n1ccnc(SCC(=O)NC2CCCCC2)c1=O,-6.9% (inactive)
3,Cc1nc(N)c(Br)c(C)c1Br,10.1% (inactive)
4,COc1ccc(/C=C/CN2CCCC(C(=O)c3cc(F)ccc3F)C2)cc1 (centres undefined),-3.1% (inactive)
5,O=C(Cn1c(-c2ccc(Cl)cc2)noc1=O)N1CCN(c2ccccc2F)CC1,-6.32% (inactive)
6,CC(=O)Nc1ccc(S(=O)(=O)Oc2ccc(Br)cc2C(=S)N2CCOCC2)cc1,-23.8% (inactive)
7,COC(=O)c1ccccc1NC(=O)C1CCN(C(=O)N2CCOc3ccccc32)CC1,-14.3% (inactive)
8,Cc1ccc(C(=O)c2coc3ccc(O)c(CN(C)C)c23)cc1,-9.15% (inactive)
9,O=C(/C=C/c1cc2c(cc1Br)OCO2)NCc1ccc(Cl)cc1,-6.35% (inactive)
10,CC(=O)c1sc(NC(=O)CCN2C(=O)C3CC=CCC3C2=O)nc1-c1ccccc1 (centres undefined),0.93% (inactive)
11,CC(C(=O)N(C)CC(=O)Nc1ccccc1C(F)(F)F)N1C(=O)c2ccccc2C1=O (centres undefined),-0.42% (inactive)
12,CCc1c(C)nc2c(-c3ccccc3)c(C)nn2c1Nc1ccc(NC(C)=O)cc1,-11.9% (inactive)
13,COc1ccc(N2CCN(C3CCCCC3NS(=O)(=O)c3ccccc3)CC2)cc1 (centres undefined),-13.4% (inactive)
14,C#CCOCCOCCOCCNc1nc(N2CCN(C(=O)CCCCCCCCCCNC(=O)[C@H]([C@@H](C)CC)n3cc(CCCCN=C(N)N)nn3)CC2)nc(N2CCN(C(=O)CCCCCCCCCCNC(=O)[C@H](CO)n3cc(CCCSC)nn3)CC2)n1,134% (active)
15,Cc1nc(-c2ccc(Cl)cc2)sc1C1(C)CC(c2ccccc2F)=NO1 (centres undefined),0.91% (inactive)
16,COc1ccc(OC)c(S(=O)(=O)N2CCCC(C(=O)NCCc3ccccc3)C2)c1 (centres undefined),-17.4% (inactive)
17,Cc1ccc(OCC(=O)Nc2ccccc2C(=O)NC2CC2)cc1C,1.2% (inactive)
18,O=C(Nc1ccc(F)cc1F)N1CCCN(CCOc2ccccc2)CC1,-6.16% (inactive)
19,CN(Cc1ccco1)S(=O)(=O)c1nnc(NC(=O)c2ccccc2)s1,13.9% (inactive)
20,COC(=O)C1CCCCN1C(=O)c1ccc(OC2CCN(C(C)=O)CC2)c(OC)c1 (centres undefined),5.86% (inactive)
21,CC(NC(=S)NNS(=O)(=O)c1ccc(C(C)(C)C)cc1)c1ccccc1 (centres undefined),-5.57% (inactive)

row,SMILES,inhibition
1,Cc1cc(NC(=O)CS(=O)(=O)c2cn(C)c3ccccc23)no1,3.47% (inactive)
2,CCN1C(=NCC(C)C)N[C@@H](CCc2ccccc2)[C@H](C(=O)NCC(C)C)[C@H]1C,-17.1% (inactive)
3,Cc1ccc(C2NC(=S)NC3=C2N2CCC3CC2)cc1 (centres undefined),-11.6% (inactive)
4,Cc1cccn2c(CNCC(C)Oc3cccnc3)c(C(=O)N3CCOCC3)nc12 (centres undefined),13.7% (inactive)
5,COc1cc(C2C(C(=O)c3cccs3)=C(O)C(=O)N2CCN2CCOCC2)ccc1OCCC(C)C (centres undefined),-2.28% (inactive)
6,COc1ccccc1CNS(=O)(=O)c1c(C)[nH]c(C)c1C(=O)N1CCCCC1,-3.2% (inactive)
7,CCC(=O)Nc1ccc(Nc2nc(Cl)nc(Nc3ccc(NC(=O)CC)cc3)n2)cc1,33.6% (active)
8,Cn1nc(C(F)(F)F)cc1-c1ccc(/C=C(\C#N)C(=O)c2cccc(C(F)(F)F)c2)s1,9.6% (inactive)
9,CC1(c2nnc(-c3ccncc3)o2)CC(c2cccnc2)=NO1 (centres undefined),-4.98% (inactive)
10,COc1ccccc1CNC(=O)C1Cc2ccccc2C(=O)O1 (centres undefined),-9.61% (inactive)
11,CCc1cccc(NC(=S)N(CCN(C)C)C2CCN(C(C)C)CC2)c1,-6.22% (inactive)
12,C=CCn1c(SCC(=O)NC(=O)Cc2ccccc2)nc2ccccc2c1=O,-2.81% (inactive)
13,COc1ccc(N(CC(=O)Nc2ccc(F)c(F)c2)S(=O)(=O)c2c(C)[nH]c(=O)[nH]c2=O)cc1,3.47% (inactive)
14,CCC(C)(C)n1nnnc1C(c1cccs1)N1CCN(c2nc3ccccc3s2)CC1 (centres undefined),4.48% (inactive)
15,O=C(c1cccc(-n2cccc2)c1)N1CCN(S(=O)(=O)c2ccc(F)cc2)CC1,-25.8% (inactive)
16,COc1ccc(N2CCN(C(=O)CN3C(=O)COc4ccccc43)CC2)cc1,49.2% (active)
17,COc1ccc(C)cc1NC(=O)CN1c2cccc3cccc(c23)S1(=O)=O,-1.52% (inactive)
18,COCCOC(=O)C1=C(C)NC(=O)NC1c1cc2c(cc1Br)OCO2 (centres undefined),-2.42% (inactive)
19,CCn1c(O)c2ccc(C(=O)N=NC(=O)c3cccnc3)cc2c1O,-7.57% (inactive)
20,CCCC(C)C(=O)Nc1ccc(NC(C)=O)cc1 (centres undefined),-5.74% (inactive)
21,CN1C(=O)/C(=C/c2ccc(C(=O)NC3CCCC3)cc2)Oc2ccccc21,-2.56% (inactive)
